The results in this text go back to ChEMBL document CHEMBL1157539, “Thousands of chemical starting points for antimalarial lead identification” (Nature, 2010).

Values joined by “and” are separate entries in the source; they are usually repeats but may differ in a detail not shown here. Equal entries are not always repeated.

One may read the Inhibition as the drop in the measured response relative to a control, in per cent.

The subject of the assay is Plasmodium falciparum. The assay is described as follows: GSK_TCMDC: Inhibition of Plasmodium falciparum 3D7 in whole red blood cells, using parasite LDH activity as an index of growth. Test compounds present at 2uM. Type of assay: functional.
`CC(C)C1c2ccc(O)cc2CC2C(=O)N(C3CCCCC3)C(=O)N21` (centres undefined): the Inhibition was 95%. The molecule `O=C(Nc1cccc(Cl)c1Cl)Nc1ccnc2ccccc12` came in with an Inhibition of 100%. Molecule `Clc1ccc(-c2[nH]c3ccccc3c2CN2CCC(N3CCCCC3)CC2)cc1` yielded an Inhibition of 93%. For `O=C(/C=C/c1ccc(Cl)c(Cl)c1)NCCCCCN1CCC(c2c[nH]c3ccccc23)C(O)C1` (centres undefined) the value was 96% and 99%. For `CN(C)c1cccc2c1nc(-c1ccco1)n2CCNCc1ccccc1.O=C(O)C(F)(F)F` the value was 98%; for `Cn1cccc1C(=O)C(=O)Nc1cccc(-c2ccc(-c3nc4cc(C(F)(F)F)ccc4[nH]3)cc2)c1`, 94%; for `CCc1ccccc1N1CCN(CCCCNC(=O)c2ccc(NC(=O)c3ccc(Cl)cc3)cc2)CC1`, 96%. On to `COc1ccc(-c2cccc(NC(=O)c3cccc(Cl)c3)c2)cc1CN1CCN(C)CC1.O=C(O)C(F)(F)F`, for which the Inhibition was determined as 100%. For `Clc1ccc(Nc2nc(-c3ccccn3)cs2)nc1` the value was 95%; for `O=C(NCc1ccccc1)c1nn(CCCN2CCC(N3CCCC3)CC2)cc1-c1ccc(Cl)c(Cl)c1`, 100%. For `CC(C)CSc1cc(C(=O)Nc2cc(Cl)ccc2O)ccn1` the value was 100%. `O=C(NCCc1ccc(Cl)c(Cl)c1)c1ccc(CNC(=O)c2ccc(O)c(-c3ccc(Cl)c(Cl)c3)c2)cc1` registered an Inhibition of 97%. For `CC(C)NCc1ccc(-c2ccc(-c3nc4cc(C(F)(F)F)ccc4[nH]3)cc2)cc1.O=C(O)C(F)(F)F` the value was 100%; for `CC[C@H](C)CNC(=O)c1cncc(-c2cccc(CN(C)C3CCN(C)CC3)c2)c1.O=C(O)C(F)(F)F`, 100%.
